We go through 8 compounds from PubChem BioAssay (Tox21).

Structures are written as SMILES. Unmarked numbers belong to inactive results. Records with an inconclusive call do not appear. Activity calls are given as the source filed them. Unless noted, calls follow the shape of the dose curve; as a rule, active = well fitted curve in the direction sought with a large enough effect in the repeat runs; inconclusive = weak or mixed curves; inactive = no such curve, though single readings can be large; an effect the other way counts as inactive or inconclusive.

A short description of test [1]: qHTS assay to test for compound auto fluorescence at 535 nm (green) in HEK293 cells (AID 720680).
The nature of test [2]: qHTS assay to test for compound auto fluorescence at 460 nm (blue) in HEK293 cell free culture (AID 720681). A digest of the protocol: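 Blue fluorescence (Ex 405/Em 460 nm, triamterene-equivalent) was read immediately after pin transfer of compound or DMSO into medium (DMEM, 10% FBS) without cells.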
(In general: Quantitative high-throughput screening tests each substance at several concentrations.)

Test [3] can be described thus: qHTS assay to test for compound auto fluorescence at 535 nm (green) in HEK293 cell free culture (AID 720682). The gist of the method: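 Using fluorescein as calibrant, autofluorescence was quantified at 485/535 nm in cell-free DMEM containing 10% FBS after pintool addition of compound or vehicle.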
Test [4] is described as follows: qHTS assay to test for compound auto fluorescence at 590 nm (red) in HEK293 cell free culture (AID 720683). A digest of the protocol: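 Red-channel autofluorescence of compounds in culture medium (DMEM, 10% FBS), no cells, measured at 540/590 nm. Rose Bengal sodium is the reference fluorophore for equivalence.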
Test [5] is described as follows: qHTS assay to test for compound auto fluorescence at 590 nm (red) in HepG2 cell free culture (AID 720684). The gist of the method:
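Cell-free; medium MEM + 10% FBS; compound or DMSO added by pintool; read Ex 540/Em 590 nm; Rose Bengal sodium as red reference fluorophore.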

Test [6] is described as follows: qHTS assay to test for compound auto fluorescence at 460 nm (blue) in HepG2 cell free culture (AID 720685). The gist of the method:
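Cell-free plates of MEM plus 10% FBS received 23 nL compound or DMSO vehicle; blue-channel (405/460 nm) intensity scored against triamterene as reference fluorophore.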

The nature of test [7]: qHTS assay to test for compound auto fluorescence at 535 nm (green) in HepG2 cell free culture (AID 720686).
The nature of test [8]: qHTS assay to test for compound auto fluorescence at 460 nm (blue) in HepG2 cells (AID 720687). The gist of the method: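 Blue-channel autofluorescence (Ex/Em 405/460 nm, triamterene-equivalent) was measured after 1 hr compound exposure at 37 C, 5% CO2. Cells were HepG2, plated overnight at 37 C in MEM plus 10% FBS.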
In test [9] the target is Glucocorticoid receptor (Homo sapiens) (UniProt P04150). The test can be described thus: qHTS assay to identify small molecule agonists of the glucocorticoid receptor (GR) signaling pathway (AID 720691; active = well fitted activation curve with a large enough effect in the signal ratio in the repeat runs, not every such curve was filed as active; the % refers to the signal ratio). The gist of the method: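 Compounds in DMSO, alongside positive controls, were added to GR-bla HeLa reporter cells and incubated 18 h at 37 C; GRE-driven beta-lactamase was detected by fluorescence after 2 h with FRET substrate at room temperature.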

The target is the same in test [10]. Kind of test: qHTS assay to identify small molecule antagonists of the glucocorticoid receptor (GR) signaling pathway (AID 720692; active = well fitted inhibition curve with a large enough effect in the signal ratio in the repeat runs, not every such curve was filed as active; the % refers to the signal ratio). The gist of the method: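 In a 1536-well cell format, compounds were added 4 h after seeding GR-bla HeLa cells, together with dexamethasone at 5 nM final; reporter activity was measured by FRET-substrate fluorescence following 18 h at 37 C.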

The nature of test [11]: qHTS assay for identifying genotoxic compounds that show differential cytotoxicity against isogenic chicken DT40 cell lines with known DNA damage response pathways - wild type cell line (AID 743012). Also: nearly all actives have a fitted effect of over 60% in size. Also: potency is read from the fitted curve at half-maximal effect. A digest of the protocol: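 Viability of DNA repair-proficient chicken DT40 cells was assessed by CellTiter-Glo luminescence following 40 h compound exposure at 37 C/5% CO2.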

In test [12] the target is Androgen receptor (Homo sapiens) (UniProt P10275). Kind of test: qHTS assay to identify small molecule antagonists of the androgen receptor (AR) signaling pathway (AID 743035; active = well fitted inhibition curve with a large enough effect in the signal ratio in the repeat runs, not every such curve was filed as active; the % refers to the signal ratio). The gist of the method: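 Reporter HEK293 cells were exposed to compounds and R1881 overnight (16 h, 37C); beta-lactamase activity was then quantified by FRET fluorescence.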
The target is the same in test [13]. The test can be described thus: qHTS assay to identify small molecule agonists of the androgen receptor (AR) signaling pathway (AID 743036; active = well fitted activation curve with a large enough effect in the signal ratio in the repeat runs, with a control signal flat, not every such curve was filed as active; the % refers to the signal ratio). A digest of the protocol:
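In this Tox21 qHTS, 2,000 HEK293 AR-bla cells per well were incubated with compounds for 16 h at 37C and 5% CO2. Fluorescence intensity was recorded 2 h after adding LiveBLAzer B/G FRET substrate at room temperature.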

Test [14] shares this target. The test can be described thus: qHTS assay to identify small molecule agonists of the androgen receptor (AR) signaling pathway using the MDA cell line (AID 743040; also: nearly all actives have a fitted effect of over 20% in size). The gist of the method: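 Luciferase agonist assay: 16 h compound exposure at 37C without CO2 in MDA-kb2 AR-luc cells, whose MMTV promoter responds to both AR and GR. Luminescence measured after 30 min room-temperature incubation with ONE-Glo.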

A short description of test [15]: qHTS assay to identify small molecule antagonists of the androgen receptor (AR) signaling pathway using the MDA cell line - cell viability counter screen (AID 743041; also: nearly all actives have a fitted effect of over 45% in size). The gist of the method: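 Viability read by CellTiter-Fluor fluorescence in the same wells as the antagonist screen, added after 15.5 h of a 16 h, 37C exposure. Human breast carcinoma MDA-kb2 AR-luc cells, compounds co-dosed with agonist R1881.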

The target of test [16] is Androgen receptor (Homo sapiens) (UniProt P10275). The test can be described thus: qHTS assay to identify small molecule antagonists of the androgen receptor (AR) signaling pathway using the MDA cell line (AID 743042; also: nearly all actives have a fitted effect of over 55% in size). A digest of the protocol:
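Antagonist mode: compounds plus R1881 agonist added to MDA-kb2 AR-luc cells, incubated 16 h at 37C. Luciferase reporter luminescence quantified, with multiplexed CellTiter-Fluor readout for cell viability.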

A short description of test [17]: qHTS assay for identifying genotoxic compounds that show differential cytotoxicity against isogenic chicken DT40 cell lines with known DNA damage response pathways - Rev3 mutant cell line (AID 743014). Also: nearly all actives have a fitted effect of over 55% in size.
Test [18] in a line: qHTS assay for identifying genotoxic compounds that show differential cytotoxicity against isogenic chicken DT40 cell lines with known DNA damage response pathways - Rad54/Ku70 mutant cell line (AID 743015). Also: nearly all actives have a fitted effect of over 60% in size. Also: potency is read from the fitted curve at half-maximal effect.
Test [19] is described as follows: qHTS assay to identify small molecule antagonists of the androgen receptor (AR) signaling pathway - cell viability counter screen (AID 743033; also: nearly all actives have a fitted effect of over 45% in size).
A short description of test [20]: qHTS assay to identify small molecule antagonists of the glucocorticoid receptor (GR) signaling pathway - cell viability counter screen (AID 720693). Also: nearly all actives have a fitted effect of over 55% in size.
% is scaled to controls: 0 for no effect and ±100 for the full control effect.

Chain of Androgen receptor (Homo sapiens) (P10275 whole entry, looked up): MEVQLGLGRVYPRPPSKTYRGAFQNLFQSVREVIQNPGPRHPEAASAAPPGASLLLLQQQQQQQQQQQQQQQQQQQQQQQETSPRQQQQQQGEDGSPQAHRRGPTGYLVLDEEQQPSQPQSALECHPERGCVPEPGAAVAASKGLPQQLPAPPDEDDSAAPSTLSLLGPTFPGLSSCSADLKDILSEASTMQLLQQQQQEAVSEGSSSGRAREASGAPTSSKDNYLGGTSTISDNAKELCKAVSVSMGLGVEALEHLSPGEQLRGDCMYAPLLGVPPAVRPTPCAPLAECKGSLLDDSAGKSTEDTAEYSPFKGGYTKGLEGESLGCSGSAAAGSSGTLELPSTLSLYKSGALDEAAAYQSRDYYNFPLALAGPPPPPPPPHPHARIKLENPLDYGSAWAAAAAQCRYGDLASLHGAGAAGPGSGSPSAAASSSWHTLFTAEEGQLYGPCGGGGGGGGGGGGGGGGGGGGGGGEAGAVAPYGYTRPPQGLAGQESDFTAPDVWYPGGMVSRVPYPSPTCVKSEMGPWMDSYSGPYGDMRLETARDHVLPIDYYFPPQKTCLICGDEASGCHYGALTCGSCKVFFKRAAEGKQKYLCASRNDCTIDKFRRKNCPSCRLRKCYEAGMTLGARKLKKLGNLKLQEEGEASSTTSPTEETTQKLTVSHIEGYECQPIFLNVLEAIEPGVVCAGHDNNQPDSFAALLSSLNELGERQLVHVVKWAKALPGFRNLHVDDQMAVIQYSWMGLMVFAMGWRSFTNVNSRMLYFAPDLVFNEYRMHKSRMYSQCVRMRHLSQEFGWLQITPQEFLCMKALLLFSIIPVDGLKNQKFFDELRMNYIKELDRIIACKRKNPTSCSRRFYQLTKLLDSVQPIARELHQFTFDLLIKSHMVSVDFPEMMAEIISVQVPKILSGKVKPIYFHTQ
Chain of Glucocorticoid receptor (Homo sapiens) (P04150 whole entry, looked up): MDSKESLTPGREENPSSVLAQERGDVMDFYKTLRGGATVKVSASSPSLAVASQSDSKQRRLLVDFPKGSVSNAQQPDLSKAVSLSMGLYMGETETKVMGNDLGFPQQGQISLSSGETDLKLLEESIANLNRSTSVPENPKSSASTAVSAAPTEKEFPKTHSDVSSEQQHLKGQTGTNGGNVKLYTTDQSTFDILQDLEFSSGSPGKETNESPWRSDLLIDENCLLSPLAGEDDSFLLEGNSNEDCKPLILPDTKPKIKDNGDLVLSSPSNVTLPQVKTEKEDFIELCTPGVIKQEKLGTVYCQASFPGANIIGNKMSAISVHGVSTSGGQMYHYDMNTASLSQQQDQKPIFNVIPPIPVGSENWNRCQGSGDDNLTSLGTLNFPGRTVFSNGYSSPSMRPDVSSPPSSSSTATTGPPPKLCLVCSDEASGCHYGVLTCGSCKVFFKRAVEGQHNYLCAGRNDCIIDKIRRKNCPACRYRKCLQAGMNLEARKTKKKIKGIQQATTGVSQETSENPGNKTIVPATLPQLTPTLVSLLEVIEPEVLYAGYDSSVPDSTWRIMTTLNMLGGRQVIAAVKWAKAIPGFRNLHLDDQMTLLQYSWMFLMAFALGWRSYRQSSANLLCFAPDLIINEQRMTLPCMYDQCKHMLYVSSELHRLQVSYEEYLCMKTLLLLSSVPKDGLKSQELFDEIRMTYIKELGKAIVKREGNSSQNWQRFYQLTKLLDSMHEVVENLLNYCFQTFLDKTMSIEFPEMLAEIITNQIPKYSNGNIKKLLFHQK

With `OC(CCN1CCCC1)(c1ccccc1)C1CCCCC1` (stereo unspecified), in test [1], the fluorescence, % of fluorescein was 6.8e-05% [at 18.6 µM]. Besides, the fluorescence, % of fluorescent control in test [2] is -0.0085% [at 18.6 µM]; in test [4] it was -0.206% [at 18.6 µM]; in [6], 0.0206% [at 18.6 µM]; in test [8] it was 0.0411% [at 18.6 µM]. Besides, in test [3], the activity change is 0.0202% [at 18.6 µM]. The fluorescence, % of Rose Bengal in [5] is -0.161% [at 18.6 µM]. In addition, in test [7], the fluorescence, % of fluorescein control is -0.0329% [at 18.6 µM]. For the same compound, the Potency result in [9], in test [10], in test [12], in test [15] and in test [16] was “inactive” each time. In addition, the Potency in test [11] is 11.4 µM (active). The compound was classed as inactive in test [13] and in test [14].

As to `CCC(=O)C1CC(C(C)C)CC=C1C` (stereo unspecified), the result in test [1], in [3], in test [4], in [5], in test [7] and in [13] was inactive. In test [14], the outcome was inactive. In addition, the Potency entry in test [2], in test [6], in test [8], in [9], in test [11] and in test [17] was “inactive” in each case. For the same compound, the Potency result in test [18], in test [19], in test [12], in [15] and in test [16] was “inactive” in each case.

Regarding `O=c1[nH]ncc2ccccc12`, the result in [1], in test [3], in test [4], in test [5] and in test [7] was inactive. Further, the Potency entry in test [2], in [6], in test [8], in test [9], in [10] and in [11] was “inactive” in each case. Moreover, the Potency result in [17], in test [18] and in [15] was “inactive” in each case.

As to `CC=C(Cl)Cl`, the compound was classed as inactive in test [1], in test [3], in test [4], in test [5] and in test [7]. For the same compound, the Potency result in [2], in test [6], in test [8], in test [9], in test [20] and in test [11] was “inactive” throughout. Moreover, the Potency entry in [17], in test [18], in [19] and in test [15] was “inactive” in each case.

Regarding `C=C1C[C@@]23CC[C@H]4[C@@](C)(CCC[C@@]4(C)C(=O)O[C@@H]4O[C@H](CO)[C@@H](O)[C@H](O)[C@H]4O)[C@@H]2CC[C@]1(O[C@@H]1O[C@H](CO)[C@@H](O)[C@H](O[C@@H]2O[C@H](CO)[C@@H](O)[C@H](O)[C@H]2O)[C@H]1O[C@@H]1O[C@H](CO)[C@@H](O)[C@H](O)[C@H]1O)C3`, the call in [1], in [3], in test [4], in [5], in test [7] and in [13] was inactive. Besides, the call in [14] was inactive. Further, the Potency result in [2], in test [6], in [8], in test [9], in test [20] and in test [11] was “inactive” in each case. In addition, the Potency entry in [17], in test [18], in test [19], in [12], in test [15] and in test [16] was “inactive” throughout.

As for `O=C1NC(=O)c2cc([N+](=O)[O-])ccc21`, the compound was called inactive in [1], in test [3], in test [4], in test [5], in [7] and in test [14]. In addition, the Potency entry in test [2], in test [6], in test [8], in test [9], in test [20] and in [11] was “inactive” in each case. The Potency entry in test [17], in test [18], in test [19], in test [12], in [15] and in test [16] was “inactive” throughout.

On to `CC(C)=CCC/C(C)=C/CC/C(C)=C/CCC(=O)OC/C=C(\C)CCC=C(C)C`, for which the result in test [1], in [3], in [4], in test [5] and in [7] was inactive. The Potency result in [2], in test [6], in test [8], in [9], in [20] and in [17] was “inactive” in each case. Besides, the Potency entry in test [19] and in [15] was “inactive” in each case.

In the case of `CCCCCCNC(=O)n1cc(F)c(=O)[nH]c1=O`, the compound was called inactive in test [1], in test [3], in [4], in test [5] and in test [7]. Further, the Potency entry in test [2], in test [6], in test [8], in test [9], in test [20] and in [15] was “inactive” throughout. The Potency in test [11] is 8.41 µM (active); in test [18], 11.9 µM (active).
